Assay in all cases: yeast three-hybrid, YBZ-1, SC-Leu-His + 0.5 mM 3-AT, 4 days
What all share (conditions): tags: N-Gal4 AD-HA kept; label: inside an RPR1-promoter hybrid RNA with tandem MS2 sites; ssRNA

For one assay, the target named is PUM1 PUF domain R3-FRM (Homo sapiens, UniProt Q14671 828-1176, C935F;Q939M). In a few lines:
(§1)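 Pumilio-1 PUF domain libraries, randomized (NNK) at the three base-contacting residues of each repeat, were co-expressed with matching RNA elements from a centromeric plasmid in strain YBZ-1 (LexA–MS2 coat fusion, HIS3 reporter). Transformants were plated on SC-Leu (input) and SC-Leu-His + 0.5 mM 3-AT (selection) for four days, and repeat regions were PCR-amplified and Illumina-sequenced. The interaction score is the log2 change in variant frequency from input to selection, with pseudocount 1 where absent.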

In the next assay the target is PUM1 PUF domain R3-RQW (Homo sapiens, UniProt Q14671 828-1176, C935R;R936Q;Q939W). In a few lines: as §1
In a further assay the target is PUM1 PUF domain R5-DFL (Homo sapiens, UniProt Q14671 828-1176, C1007D;R1008F;Q1011L). A digest of the protocol: as §1
For the next assay, the target named is PUM1 PUF domain R4-CLQ (Homo sapiens, UniProt Q14671 828-1176, N971C;H972L). In a few lines:
as §1

The next assay concerns the target PUM1 PUF domain R5-RAR (Homo sapiens, UniProt Q14671 828-1176, C1007R;R1008A;Q1011R). In a few lines: as §1
Another assay deals with T1, PUM1 PUF domain R6-HFL (Homo sapiens, UniProt Q14671 828-1176, N1043H;Y1044F;Q1047L).
T1 sequence: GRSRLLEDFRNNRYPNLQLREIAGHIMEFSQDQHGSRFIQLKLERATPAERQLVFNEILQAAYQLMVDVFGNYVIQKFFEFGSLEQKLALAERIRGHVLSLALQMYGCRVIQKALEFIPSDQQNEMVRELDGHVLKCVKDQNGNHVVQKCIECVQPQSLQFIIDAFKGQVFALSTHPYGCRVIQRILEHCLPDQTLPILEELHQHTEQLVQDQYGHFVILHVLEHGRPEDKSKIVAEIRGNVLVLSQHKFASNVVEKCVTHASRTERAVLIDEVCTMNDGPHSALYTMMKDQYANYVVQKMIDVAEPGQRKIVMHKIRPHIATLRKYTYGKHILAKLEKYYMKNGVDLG
In a few lines: as §1

In another assay the target is PUM1 PUF domain R5-FRL (Homo sapiens, UniProt Q14671 828-1176, C1007F;Q1011L). A digest of the protocol:
as §1

The next assay addresses PUM1 PUF domain R3-FCV (Homo sapiens, UniProt Q14671 828-1176, C935F;R936C;Q939V). A digest of the protocol:
as §1

The next assay has as its target PUM1 PUF domain R5-SGG (Homo sapiens, UniProt Q14671 828-1176, C1007S;R1008G;Q1011G). A digest of the protocol: as §1
For the next assay, the target named is PUM1 PUF domain R4-FAA (Homo sapiens, UniProt Q14671 828-1176, N971F;H972A;Q975A). A digest of the protocol: as §1
Another assay addresses PUM1 PUF domain R4-PHC (Homo sapiens, UniProt Q14671 828-1176, N971P;Q975C). A digest of the protocol: as §1
The target in another assay is PUM1 PUF domain R1-RVM (Homo sapiens, UniProt Q14671 828-1176, S863R;R864V;Q867M). In a few lines: as §1
A further assay concerns the target PUM1 PUF domain R1-RCV (Homo sapiens, UniProt Q14671 828-1176, S863R;R864C;Q867V). In a few lines:
as §1

A further assay concerns the target PUM1 PUF domain R1-KLE (Homo sapiens, UniProt Q14671 828-1176, S863K;R864L;Q867E). A digest of the protocol:
as §1

The target of another assay is PUM1 PUF domain R5-HNR (Homo sapiens, UniProt Q14671 828-1176, C1007H;R1008N;Q1011R). In a few lines: as §1

As to “GGCUAGAACUAGUGGAUCCCCCGGCGCCCGGCGGCUCGAGCCCGGGUAAGUGUAAUUAGUCUGCAUGCCGCCGGGCGCCAUGCCUGCAGGUCGACUCUAGAAAACAUG”, the results for the binding signal in the assay with PUM1 PUF domain R3-FRM and in the assay with PUM1 PUF domain R3-RQW were 0.74 log2 enrichment (interaction score) and 2.52 log2 enrichment (interaction score), respectively.

In the case of “GGCUAGAACUAGUGGAUCCCCCGGCGCCCGGCGGCUCGAGCCCGGGUAAGUGUAAAUAGUCUGCAUGCCGCCGGGCGCCAUGCCUGCAGGUCGACUCUAGAAAACAUG”, the binding signal in the assay with PUM1 PUF domain R5-DFL is 3.51 log2 enrichment (interaction score); with PUM1 PUF domain R4-CLQ, 3.83 log2 enrichment (interaction score); with PUM1 PUF domain R5-RAR it was 0.57 log2 enrichment (interaction score); with PUM1 PUF domain R6-HFL, 2.57 log2 enrichment (interaction score); in the assay with PUM1 PUF domain R5-FRL, 1.49 log2 enrichment (interaction score).

On to “GGCUAGAACUAGUGGAUCCCCCGGCGCCCGGCGGCUCGAGCCCGGGUAAGUGUAAGUAGUCUGCAUGCCGCCGGGCGCCAUGCCUGCAGGUCGACUCUAGAAAACAUG”, for which the binding signal was 4.56 log2 enrichment (interaction score) with PUM1 PUF domain R3-FCV and 5.33 log2 enrichment (interaction score) in the assay with PUM1 PUF domain R3-FRM.

On to “GGCUAGAACUAGUGGAUCCCCCGGCGCCCGGCGGCUCGAGCCCGGGUAAGUGUGAAUAGUCUGCAUGCCGCCGGGCGCCAUGCCUGCAGGUCGACUCUAGAAAACAUG”, for which the figures for the binding signal with PUM1 PUF domain R5-SGG and with PUM1 PUF domain R5-FRL were 3.53 log2 enrichment (interaction score) and 0.24 log2 enrichment (interaction score), respectively.

Take “GGCUAGAACUAGUGGAUCCCCCGGCGCCCGGCGGCUCGAGCCCGGGUAAGUGUAUAUAGUCUGCAUGCCGCCGGGCGCCAUGCCUGCAGGUCGACUCUAGAAAACAUG”: the binding signal with PUM1 PUF domain R4-FAA is 2.2 log2 enrichment (interaction score); in the assay with PUM1 PUF domain R4-PHC, 4.13 log2 enrichment (interaction score).

Consider “GGCUAGAACUAGUGGAUCCCCCGGCGCCCGGCGGCUCGAGCCCGGGUAAGUGUAAAUGGUCUGCAUGCCGCCGGGCGCCAUGCCUGCAGGUCGACUCUAGAAAACAUG”, for which the binding signal in the assay with PUM1 PUF domain R1-RVM was 1.04 log2 enrichment (interaction score).

For “GGCUAGAACUAGUGGAUCCCCCGGCGCCCGGCGGCUCGAGCCCGGGUAAGUGUAAAUCGUCUGCAUGCCGCCGGGCGCCAUGCCUGCAGGUCGACUCUAGAAAACAUG”, the binding signal with PUM1 PUF domain R1-RVM is 3.24 log2 enrichment (interaction score); with PUM1 PUF domain R1-RCV it was 3.67 log2 enrichment (interaction score); in the assay with PUM1 PUF domain R1-KLE it was 3.36 log2 enrichment (interaction score).

As to “GGCUAGAACUAGUGGAUCCCCCGGCGCCCGGCGGCUCGAGCCCGGGUAAGUGUUAAUAGUCUGCAUGCCGCCGGGCGCCAUGCCUGCAGGUCGACUCUAGAAAACAUG”, the binding signal with PUM1 PUF domain R5-HNR is 4.6 log2 enrichment (interaction score); with PUM1 PUF domain R5-RAR it was 2.31 log2 enrichment (interaction score); with PUM1 PUF domain R5-FRL it was 1.67 log2 enrichment (interaction score).

The record behind these values is publication PMC8384837, “Expanding the binding specificity for RNA recognition by a PUF domain”.
